The target of one experiment is SLC39A12. The experiment in a line: pooled miR-30 sensor sort-seq; sequence = guide strand. The note with it: shRNA.
On to TTTATTACTCATGTTGAGCTTT, for which the sensor-assay potency score (higher = more potent) is -0.0356.

Take TTGTCCCAGACAAACACCCTGG: the sensor-assay potency score (higher = more potent) is -0.6.

Turning to TTTTGATACAAGTACTTCTGGT, the sensor-assay potency score (higher = more potent) was -0.57.

Sequence TATTCTGTAAAGTAGTCTGGGG returned a sensor-assay potency score (higher = more potent) of -0.404.

For the next experiment, the target named is SLC39A3. The description is as above. Conditions: shRNA.
As for TTACCTTTTCCCTCACAGCGGG, the sensor-assay potency score (higher = more potent) is -0.333.

The sequence TTGCAGAGAGAGAGGATCTTTT yielded a sensor-assay potency score (higher = more potent) of -0.914.

TCTGTCTCGATGATCTTCACGG gave a sensor-assay potency score (higher = more potent) of -0.084.

Sequence TGTCTCGATGATCTTCACGGGG had a sensor-assay potency score (higher = more potent) of -0.768.

Consider TTAAAAAGTAGCAGTGCTCTGA, for which the sensor-assay potency score (higher = more potent) was 0.00339.

As for TGATTATCAGGTGACAACCGAC, the sensor-assay potency score (higher = more potent) is -1.07.

Turning to TAGGTGGGTAGTCTGGTCTGAT, the sensor-assay potency score (higher = more potent) is -0.578.

As for AAAATCTGTCTCGATGATCTTC, the sensor-assay potency score (higher = more potent) came out at 0.079.

Consider TAGTCGGTGCTGATGTGGCCGA, for which the sensor-assay potency score (higher = more potent) was -1.33.

TCAGTGTTGAAAATGCATCAGA came in with a sensor-assay potency score (higher = more potent) of -0.941.

The sequence TTTCTGGACACTAGGCACGAGG yielded a sensor-assay potency score (higher = more potent) of -1.43.

Turning to TACCTTTTCCCTCACAGCGGGC, the sensor-assay potency score (higher = more potent) is -1.41.

The next experiment deals with SLC44A2. The experiment is described as above. The note with it: shRNA.
For TCTTTGATGAGTGCAATCGCGA, the sensor-assay potency score (higher = more potent) was -1.09.

The sequence TTTGATGAGTGCAATCGCGATG displayed a sensor-assay potency score (higher = more potent) of -0.724.

Sequence TAATCCAGTACCAAGAGACGGT came in with a sensor-assay potency score (higher = more potent) of 0.196.

TTGTTGGTCTTGTTCAAGGGTT yielded a sensor-assay potency score (higher = more potent) of -0.803.

With TACTTGTTTCTCGCAGTCTGGA, the sensor-assay potency score (higher = more potent) was -0.0969.

On to TCAGACACAAACACCGTCCTTC, for which the sensor-assay potency score (higher = more potent) amounted to 0.677.

The sequence TATAGTACTCAAAGTCCCGGGA gave a sensor-assay potency score (higher = more potent) of -0.338.

Regarding TTATAGACCGCTTCGTTGGAAG, the sensor-assay potency score (higher = more potent) is -0.973.

In turn, TGTAGCAGTGAAATATTCCGTA showed a sensor-assay potency score (higher = more potent) of 0.424.

Turning to TTACTTGTTTCTCGCAGTCTGG, the sensor-assay potency score (higher = more potent) is -0.794.

Take TTATAGTACTCAAAGTCCCGGG: the sensor-assay potency score (higher = more potent) turned out to be 0.0732.

The next experiment deals with SLC45A3. Described as above. The note with it: shRNA.
Sequence AAGGTCATGAGTGCCATCCAGC returned a sensor-assay potency score (higher = more potent) of -1.03.

For AAAGGTTAGCAGGTTGACCAGC, the sensor-assay potency score (higher = more potent) was -0.476.

Sequence TAGCAGGTTGACCAGCAAGAGC gave a sensor-assay potency score (higher = more potent) of -1.81.

For TAGCTGTTAACCCTGAGCCTGG, the sensor-assay potency score (higher = more potent) is -0.971.

On to TTTGGGCAGGAACACCTGCTTC, for which the sensor-assay potency score (higher = more potent) is -1.54.

The sequence TAAAACAGCGTGAAGGTCATGA had a sensor-assay potency score (higher = more potent) of 0.302.

Consider AAATCCGTGTAAAACAGCGTGA, for which the sensor-assay potency score (higher = more potent) is -0.511.

Consider TAGGTGTGTCTCAACTAGGAGG, for which the sensor-assay potency score (higher = more potent) is -0.961.

In the case of TGAACTTCTCCTCTACCCCCAC, the sensor-assay potency score (higher = more potent) was -0.547.

TCTTGTCAAATACTACCTGTGT showed a sensor-assay potency score (higher = more potent) of -0.281.

TAGGCAGTGACAGACTGGCTGA: the sensor-assay potency score (higher = more potent) was -0.555.

For TTCATCATAGTGTCTCCGGGCC, the sensor-assay potency score (higher = more potent) stood at 0.0522.

These data come from the OligoGym collection.
Also: reference of the scale not given here.
